Values without a mark were called inactive. The source made the active and inactive calls.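 How the source made its calls, unless noted: active means mean inhibition over 43.08%, the solvent-only control mean plus 3 SD; inactive means the rest.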
Tests used:
[1] = molecular target: Nuclear receptor coactivator 3 (Homo sapiens) (UniProt Q9Y6Q9); assay: SRC3 coactivator transcriptional activity inhibitors, confirmation, cell-based, luminescence, quadruplicate (AID 588792); conditions: HEK293 GAL4-SRC3 luciferase reporter, at 3.6 µM, active compounds read high;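 further: 0% = DMSO treated cells and 100% = gossypol at 36 µM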
Sequence of Nuclear receptor coactivator 3 (Homo sapiens) (Q9Y6Q9 whole entry, looked up, the tested form may be a part): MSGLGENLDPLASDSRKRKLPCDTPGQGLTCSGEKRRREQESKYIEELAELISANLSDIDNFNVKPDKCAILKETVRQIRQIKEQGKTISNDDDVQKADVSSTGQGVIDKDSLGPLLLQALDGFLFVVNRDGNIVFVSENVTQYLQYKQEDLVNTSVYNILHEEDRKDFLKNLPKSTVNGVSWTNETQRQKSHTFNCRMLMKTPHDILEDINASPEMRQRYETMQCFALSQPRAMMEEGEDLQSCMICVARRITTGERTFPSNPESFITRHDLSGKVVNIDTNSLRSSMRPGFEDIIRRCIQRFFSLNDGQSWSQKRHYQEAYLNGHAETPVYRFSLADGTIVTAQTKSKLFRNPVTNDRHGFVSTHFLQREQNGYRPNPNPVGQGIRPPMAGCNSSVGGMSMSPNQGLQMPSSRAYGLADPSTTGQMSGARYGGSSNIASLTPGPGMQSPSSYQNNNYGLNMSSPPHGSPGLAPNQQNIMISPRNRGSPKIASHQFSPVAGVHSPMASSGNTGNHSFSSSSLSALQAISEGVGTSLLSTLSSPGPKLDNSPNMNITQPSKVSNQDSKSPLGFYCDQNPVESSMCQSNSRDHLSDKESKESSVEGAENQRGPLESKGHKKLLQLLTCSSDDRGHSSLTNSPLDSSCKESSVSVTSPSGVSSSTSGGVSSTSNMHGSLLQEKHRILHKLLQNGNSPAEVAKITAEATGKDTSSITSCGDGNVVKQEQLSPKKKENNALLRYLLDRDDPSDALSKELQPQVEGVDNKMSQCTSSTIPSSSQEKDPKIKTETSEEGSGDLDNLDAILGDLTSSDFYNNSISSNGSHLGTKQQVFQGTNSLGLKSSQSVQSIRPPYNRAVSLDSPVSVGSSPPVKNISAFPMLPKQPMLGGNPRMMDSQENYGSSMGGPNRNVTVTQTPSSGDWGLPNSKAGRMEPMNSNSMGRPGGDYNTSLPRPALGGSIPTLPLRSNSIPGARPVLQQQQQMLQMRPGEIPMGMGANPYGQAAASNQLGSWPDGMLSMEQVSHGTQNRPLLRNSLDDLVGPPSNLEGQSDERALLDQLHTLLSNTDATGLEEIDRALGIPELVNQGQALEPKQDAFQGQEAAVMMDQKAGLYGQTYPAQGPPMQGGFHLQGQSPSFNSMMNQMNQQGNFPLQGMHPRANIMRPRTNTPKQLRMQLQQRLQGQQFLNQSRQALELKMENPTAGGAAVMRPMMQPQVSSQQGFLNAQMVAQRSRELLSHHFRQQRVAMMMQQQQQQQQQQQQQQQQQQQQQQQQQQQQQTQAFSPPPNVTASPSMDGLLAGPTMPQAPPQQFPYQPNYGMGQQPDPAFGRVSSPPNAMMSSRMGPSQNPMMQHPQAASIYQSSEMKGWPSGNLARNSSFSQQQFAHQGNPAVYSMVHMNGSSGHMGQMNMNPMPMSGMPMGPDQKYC

[2] = tested on: transactivating tegument protein VP16 (Human herpesvirus 1), Gal4-VP16 luciferase reporter; assay: VP16 transactivation inhibitors, counter-screen for SRC3 inhibitor project, cell-based, luminescence, high throughput (AID 588794; in the data active means inhibition above about 30%); conditions: mammalian cells, VP16-driven luciferase reporter luminescence; at 3.6 µM; active compounds read high
[3] = molecular target: Nuclear receptor coactivator 1 (Homo sapiens) (UniProt Q15788); assay: SRC1 coactivator transcriptional activity inhibitors, confirmation, cell-based, luminescence, quadruplicate (AID 588820;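 active means mean inhibition above 46.68%, the untreated control wells mean plus 3 SD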;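 further: 0% = DMSO wells and 100% = gossypol 36 µM treated wells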); conditions: HEK293 GAL4-SRC1 luciferase reporter, at 3.6 µM, active compounds read high
Sequence of Nuclear receptor coactivator 1 (Homo sapiens) (Q15788 whole entry, looked up, the tested form may be a part): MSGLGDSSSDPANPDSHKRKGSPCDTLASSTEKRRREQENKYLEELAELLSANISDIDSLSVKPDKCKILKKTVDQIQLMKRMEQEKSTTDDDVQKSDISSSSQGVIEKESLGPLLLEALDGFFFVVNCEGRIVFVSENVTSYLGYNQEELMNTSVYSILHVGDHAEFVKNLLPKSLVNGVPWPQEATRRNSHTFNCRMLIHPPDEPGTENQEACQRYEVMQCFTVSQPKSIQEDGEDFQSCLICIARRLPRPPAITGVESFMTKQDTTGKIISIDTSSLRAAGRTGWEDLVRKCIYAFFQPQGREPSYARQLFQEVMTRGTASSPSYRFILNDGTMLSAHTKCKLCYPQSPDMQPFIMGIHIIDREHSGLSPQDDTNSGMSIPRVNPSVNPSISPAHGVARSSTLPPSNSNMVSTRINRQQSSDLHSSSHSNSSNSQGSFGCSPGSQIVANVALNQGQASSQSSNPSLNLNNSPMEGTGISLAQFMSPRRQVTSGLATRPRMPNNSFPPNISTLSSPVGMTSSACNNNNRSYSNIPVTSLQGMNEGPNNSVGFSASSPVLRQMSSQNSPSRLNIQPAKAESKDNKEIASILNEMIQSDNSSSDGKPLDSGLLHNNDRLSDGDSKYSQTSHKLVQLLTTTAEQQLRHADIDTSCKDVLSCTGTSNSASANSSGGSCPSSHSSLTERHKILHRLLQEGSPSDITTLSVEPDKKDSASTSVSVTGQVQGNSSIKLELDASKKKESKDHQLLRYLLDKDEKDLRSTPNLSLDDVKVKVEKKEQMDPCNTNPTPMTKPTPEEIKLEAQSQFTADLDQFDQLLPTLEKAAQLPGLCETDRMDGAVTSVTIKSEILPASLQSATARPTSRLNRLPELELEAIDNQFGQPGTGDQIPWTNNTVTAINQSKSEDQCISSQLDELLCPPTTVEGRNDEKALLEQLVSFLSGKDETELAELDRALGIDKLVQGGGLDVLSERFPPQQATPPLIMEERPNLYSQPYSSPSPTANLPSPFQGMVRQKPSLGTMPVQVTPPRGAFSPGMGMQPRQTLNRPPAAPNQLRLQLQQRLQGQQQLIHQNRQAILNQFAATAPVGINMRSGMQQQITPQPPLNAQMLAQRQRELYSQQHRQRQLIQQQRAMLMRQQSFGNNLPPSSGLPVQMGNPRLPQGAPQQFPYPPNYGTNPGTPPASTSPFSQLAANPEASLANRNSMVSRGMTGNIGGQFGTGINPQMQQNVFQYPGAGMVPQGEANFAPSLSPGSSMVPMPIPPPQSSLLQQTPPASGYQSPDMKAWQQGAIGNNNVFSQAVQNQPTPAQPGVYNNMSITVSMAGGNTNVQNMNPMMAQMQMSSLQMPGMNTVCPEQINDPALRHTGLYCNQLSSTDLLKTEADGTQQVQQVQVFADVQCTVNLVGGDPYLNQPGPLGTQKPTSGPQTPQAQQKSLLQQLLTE

[4] = VP16 transactivation inhibitors, counter-screen for SRC1 inhibitor project, cell-based, luminescence, high throughput (AID 588824; in the data active means inhibition above about 25%); conditions: cell-based VP16 transactivation luciferase luminescence; at 3.6 µM; active compounds read high

Row | SMILES | inhibition [1] | inhibition [2] | inhibition [3] | inhibition [4]
1 | OCCNc1ncnc2ccc(Br)cc12 | 21.8% | 30.6% (active) | 29.2% | 16.2%
2 | Cn1c(=O)c2c(nc(Oc3ccc4ccccc4c3)n2C)n(C)c1=O | 47.5% (active) | 39.4% (active) | 53.3% (active) | 34.7% (active)
3 | c1cncc(CNc2ncnc3ccc(-c4ccoc4)cc23)c1 | 75.2% (active) | 42.8% (active) | 66% (active) | 47.8% (active)
4 | Cn1nnnc1N=N/C(=N/Nc1ccccc1)c1ccccc1 | 79.8% (active) | 42.9% (active) | 55.5% (active) | 32.8% (active)
5 | COc1ccc(-c2csc3ncnc(NCCCO)c23)cc1 | 66.3% (active) | 46.3% (active) | 50.2% (active) | 49.8% (active)
6 | CCCN(CCC)c1nc(-c2ccccn2)nc2ccccc12 | 80% (active) | 35.2% (active) | 30.2% | 29.9% (active)
7 | O=C(/C(=C/c1ccc(Cl)cc1)c1nc2ccccc2[nH]1)c1cccs1 | 79.1% (active) | 61.9% (active) | 22.4% | 49.5% (active)
8 | CCCCN(CCCC)c1ncnc2nc[nH]c12 | 43.2% (active) | 30.1% (active) | 36.2% | 25.2%
9 | Oc1ccc(C=NNc2ccccn2)c(O)c1 | 76% (active) | -12.1% | 14.7% | -1.88%
10 | CC(=O)c1ccc(Nc2ncnc3ccc(Br)cc23)cc1 | 49.5% (active) | 39.7% (active) | 56.4% (active) | 37.8% (active)
11 | COC1CC(C)C(OC)c2cc(O)cc(c2O)NC(=O)C(C)=CC=CC(C)C(OC(N)=O)C(C)=CC(C)C1OC (centres undefined) | 72.5% (active) | 80.2% (active) | -2.07% | 77% (active)
12 | Cc1ccc(CNc2ncnc3ccc(-c4ccoc4C)cc23)o1 | 58.8% (active) | 52% (active) | 62% (active) | 50.9% (active)
13 | Cc1ccc2nc(NNC(=O)c3ccc(S(=O)(=O)N4CCc5ccccc5C4)cc3)sc2c1 | 41.8% | 46.4% (active) | 45% | 50% (active)
14 | CCOC(=O)c1ccccc1OC(=O)NNc1ccccc1 | 15.6% | 46.1% (active) | 11.2% | 38.8% (active)
15 | CN(C)C=Nc1c(C(=O)c2ccccc2)sc2nccc(N(C)C)c12 | 20.3% | 16.3% | 30.8% | 16.9%
16 | NC(=O)c1sc2nc3c(c(-c4ccco4)c2c1N)CCC3 | 53.9% (active) | 8.75% | 52.9% (active) | 33.1% (active)
17 | Clc1cncc(Cl)c1N/N=C/c1ccncc1 | 24.8% | 26.7% | 40.4% | 27.4% (active)
18 | Cc1cc(=O)[nH]c(Nc2cccc(C(F)(F)F)c2)n1 | 38.8% | 34.2% (active) | 49.4% (active) | 27% (active)
19 | CN1CC(=O)N2C(c3cccc([N+](=O)[O-])c3)c3[nH]c4ccccc4c3C[C@H]2C1=O (some centres undefined) | 36.1% | 36.7% (active) | 26.9% | 34.5% (active)

Row | SMILES | inhibition [1] | inhibition [2] | inhibition [3] | inhibition [4]
20 | Nc1ncnc(NCc2ccccc2)c1[N+](=O)[O-] | 38.8% | 26.7% | 38.1% | 42.4% (active)
21 | CC(C)n1c(-c2cccnc2)nc2cnccc21 | 29.8% | 26.9% | 38.1% | 18.9%
22 | CCCCCCCCCCCCCCCC[n+]1cccc2ccccc21 | 44.9% (active) | 69.2% (active) | 39.9% | 76% (active)
23 | COC(=O)c1ccc2nc(Nc3nc4ccc(F)cc4s3)sc2c1 | 21.2% | 3.83% | -36.1% | -19.9%
24 | C#CC[N+](C)(C)CCCCCCCCCC | 18.6% | 23.2% | 9.87% | 16.1%
25 | Cn1c(/C(C#N)=C/c2ccc(-c3ccc(S(N)(=O)=O)cc3)o2)nc2ccccc21 | 27.9% | 27.3% | -4.53% | 28.9% (active)
26 | Cc1ccc(N=c2c([N+](=O)[O-])nn(-c3ccc4c(c3)OCCO4)n2O)cc1F | 36.5% | -0.46% | 19.9% | -9.63%
27 | CNC(=O)c1ccc(NC(=O)C2CCN(c3ncnc4sc(C)c(C)c34)CC2)cc1 | 51.6% (active) | 35.5% (active) | 48.7% (active) | 30% (active)
28 | Cc1nc2ccc(NC(=O)c3ccc(Cl)c(S(=O)(=O)N(C)c4ccccc4)c3)cc2s1 | 19.2% | 35.7% (active) | 3.35% | 33.7% (active)
29 | NC(=S)NN=Cc1nccc2c(N)cccc12 | 72.3% (active) | 17.2% | 47.8% (active) | 8.49%
30 | CC1CCN(c2nc3ccc(C(=O)O)cc3s2)CC1 | 10.7% | -7.13% | -48.3% | -1.81%
31 | COc1ccc(-c2csc(NC(=O)C3CCN(c4ncnc5sc(C)c(C)c45)CC3)n2)cc1OC | 24.1% | 58.1% (active) | 23.8% | 52.6% (active)
32 | Cn1c(CC(=O)Nc2ccc(Cl)c(Cl)c2)nnc1SCC(=O)N1CCN(c2ccccc2)CC1 | 14.9% | 12.5% | 9.04% | 9.79%
33 | COc1ccc(-c2nsc3c(N4CCCCC4)ncnc23)cc1 | 32.4% | 20.4% | 1.39% | -6.65%
34 | O=C(Nc1ccc(S(=O)(=O)N2CCCCC2)cc1)c1ccc(CN2CCOCC2)cc1 | 15.9% | 46% (active) | -6% | 47.1% (active)
35 | CCCC(=O)NC(c1ccccc1OC)c1ccc2cccnc2c1O (centres undefined) | 61.1% (active) | 37.8% (active) | 52.2% (active) | 41.9% (active)
36 | O=c1[nH]c(=O)n(C2OC(CO)C(O)C2O)cc1F (centres undefined) | 57.4% (active) | 58.5% (active) | 26.9% | 57.2% (active)
37 | c1nc2sc3c(c2c2nnnn12)CCCC3 | 28% | 24.2% | 36.8% | 9.37%
38 | COc1ccc(-c2cn[nH]c2N)c(OC)c1 | 59.7% (active) | 50.5% (active) | 43.9% | 41.7% (active)

Row | SMILES | inhibition [1] | inhibition [2] | inhibition [3] | inhibition [4]
39 | CCc1ccc2[nH]c3nc(N/N=C/c4cccc(O)c4)nnc3c2c1 | 37.2% | 64.4% (active) | 22.6% | 59.5% (active)
40 | COc1ccc(NC(=O)CN(C)C(=O)C2(c3ccccc3)CCCC2)cc1 | 25.3% | 8.28% | 25.3% | 4.02%
41 | COc1ccc(-c2ncncc2-c2ccccc2)c(O)c1 | 27% | 17.1% | 35% | 14.7%
42 | COc1ccc(-c2cn[nH]c2C)cc1OC | 21.1% | 10.4% | 12.1% | 10.7%
43 | O=C(N/N=C/c1cc(O)ccc1Br)c1cccnc1 | 17.6% | 37.5% (active) | 19.8% | 39.3% (active)
44 | CCN(CC)CCNc1ccc(C)c2sc3ccc(O)cc3c(=O)c12 | 41.5% | 34.1% (active) | 50% (active) | 31.8% (active)
45 | Cc1ccc(-n2c(O)c(C=Nc3cc(C)on3)c3ccccc3c2=O)c(C)c1 | 52.8% (active) | 39.9% (active) | 44.8% | 35.7% (active)
46 | CCN1CCN(c2ccc(Nc3ccnc4ccccc34)cc2)CC1 | 43.5% (active) | 32.1% (active) | 40.1% | 42.5% (active)
47 | CC(C)c1nc(NCCO)c(C#N)c2c1CCCC2 | 40% | 30% (active) | 22.1% | 35.1% (active)
48 | COc1ccc(-c2c[n+]3c(n2-c2ccccc2)CCCCC3)cc1 | 43.4% (active) | 39.6% (active) | 17.3% | 30.1% (active)
49 | COc1cc2cncc(Cc3ccc(Cl)cc3)c2cc1OC | 42.2% | 40.7% (active) | 56.2% (active) | 39.4% (active)
50 | CCN(CC)CCCNc1ccc2ncn3c4ccc(O)cc4c(=O)c1c23 | 16.5% | 51.3% (active) | 47.9% (active) | 49.9% (active)
51 | CC(=NNc1nc2ccccc2o1)c1cc2ccccc2cn1 | 88.8% (active) | 86.4% (active) | 80.6% (active) | 86.3% (active)
52 | O=C1CC(c2ccc3c(c2)OCO3)Sc2nc3ccccc3n21 (centres undefined) | -6.28% | -34.8% | -110% | -73.2%
53 | COC1C(CO)OC(n2c3c(Cl)cccc3c3c4c(c5c6cccc(Cl)c6[nH]c5c32)C(=O)NC4=O)C(O)C1O (centres undefined) | 68.3% (active) | 49.2% (active) | 23.4% | 42.6% (active)
54 | COc1cccc(/C=N/NC(=O)c2cc(-c3cccn3C)n[nH]2)c1O | 41.2% | 35.7% (active) | 37.6% | 35.6% (active)
55 | Cc1ccc(C2NC(=O)CCC2[N+](=O)[O-])cc1 (centres undefined) | -3.62% | -1.77% | -9.25% | -3.26%
56 | Cc1cc(C(=O)COC(=O)c2cccc(NS(C)(=O)=O)c2)c(C)n1CC1CCCO1 (centres undefined) | 19.3% | -22.1% | -46.9% | -54.4%
